# About 17,000 (5.5%) of roughly 310,000 compounds were called active. A call without a number means that no potency is given here. Not shown: some 11% with an inconclusive outcome. Calls follow the shape of the dose curve; as a rule, active = well fitted inhibition curve with a large enough effect; inconclusive = small, poorly fitted or top-dose-only effect, or effect the other way; inactive = no such curve, though single readings can be large or run the other way. Many of the other results were omitted from the sample, so actives are more common in it than they were.
# Target: Nuclear receptor ROR-gamma (Mus musculus) (UniProt P51450)
# Sequence (P51450 whole entry, looked up): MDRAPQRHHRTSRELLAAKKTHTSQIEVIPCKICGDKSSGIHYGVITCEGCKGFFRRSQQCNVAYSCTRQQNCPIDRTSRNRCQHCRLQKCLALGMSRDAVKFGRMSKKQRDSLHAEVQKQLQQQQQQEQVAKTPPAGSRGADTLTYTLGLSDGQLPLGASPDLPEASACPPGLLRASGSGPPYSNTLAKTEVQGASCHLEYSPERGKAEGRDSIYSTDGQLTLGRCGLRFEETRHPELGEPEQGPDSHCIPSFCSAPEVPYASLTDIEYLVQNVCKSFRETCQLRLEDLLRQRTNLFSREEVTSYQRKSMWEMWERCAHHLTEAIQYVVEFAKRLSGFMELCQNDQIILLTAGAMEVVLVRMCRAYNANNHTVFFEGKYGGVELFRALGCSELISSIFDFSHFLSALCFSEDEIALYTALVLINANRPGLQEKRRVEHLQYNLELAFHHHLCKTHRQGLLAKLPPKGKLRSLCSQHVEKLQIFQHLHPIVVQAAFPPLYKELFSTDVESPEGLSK
# Assay: qHTS for inhibitors of ROR gamma transcriptional activity; also: nearly all actives have a fitted effect of over 60% in size
# Conditions: Drosophila S2 Gal4-RORgamma UAS-luciferase reporter, 20 h; series mostly up to 53.6 µM
# How it was run: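 Compounds are pin-transferred onto Drosophila Schneider cells expressing a copper-inducible Gal4–ROR gamma transactivation domain fusion. After 1 hr, copper sulfate is added to 700 uM final; luciferase is read 20 hr later.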
# Potency is read from the fitted curve at half-maximal effect.
SMILES,Potency,"activity change, negative = inhibition"
CCOC(=O)NN1C(=O)c2ccccc2NC1c1ccccc1O (stereo not given),11.2 µM (active),–
CCCCN1C(=O)/C(=C2/Sc3ccc(Cl)cc3N2CC)SC1=S,inactive,–
COCCn1c(SCC(=O)N2CCCCCC2)nc2c(c1=O)SCC2,inactive,–
COc1ccccc1OCc1nnc(SCC(N)=O)n1-c1ccccc1,inactive,–
C/C(=N\NC(=O)c1cccnc1)c1ccc(-c2ccccc2)cc1,inactive,–
Cc1cccc(-c2nc(CS(=O)CC(=O)NC(C)CCc3ccccc3)c(C)o2)c1 (stereo not given),inactive,–
O=C(NCCc1ccccc1)C1CC1,inactive,–
Cn1cc(S(=O)(=O)Nc2ccc(Cl)cc2Cl)c(=O)n(C)c1=O,inactive,–
S=c1[nH]nc(-c2ccc(Cl)cc2)n1CC1CCCO1 (stereo not given),11.2 µM (active),–
CSc1ccc(S(=O)(=O)N2CCC(C(=O)NCc3ccncc3)CC2)cc1,inactive,–
CC(C)c1nnc(NC(=O)CCC(=O)N2CCN(c3cccc(Cl)c3)CC2)s1,inactive,–
CN(C)CCCn1c(=O)n(Cc2ccccc2)c(=O)c2c3c(sc21)CCCCC3,inactive,–
O=C(CCCN1C(=O)/C(=C/c2ccccc2)SC1=S)Nc1ccc(O)cc1,3.98 µM (active),–
COc1ccc(NC(=O)CCC(=O)Nc2cc(OC)c(NC(=O)c3ccco3)cc2OC)c(OC)c1,inactive,–
O=C(CSc1cccc2cccnc12)N/N=C/c1cccnc1,7.08 µM (active),–
Cc1cc(/C=N/n2cnnc2)c(C)n1-c1cccc(C(=O)O)c1,inactive,–
CS(=O)(=O)c1ccc2nc(NC(=O)c3ccc(N4CCCC4=O)cc3)sc2c1,inactive,–
COc1cc(C(=O)NCc2nnc(SCC(=O)Nc3nc4ccc(C)cc4s3)o2)cc(OC)c1OC,2.51 µM (active),–
O=C(COC(=O)c1ccc(N2CCCC2=O)cc1)c1ccc(OC(F)F)cc1,inactive,–
COc1ccc(OC)c(CCNC(=O)CCn2ccc3cc(S(=O)(=O)N4CCCC4)ccc32)c1,inactive,–
COc1ccc(-c2cn3ccc(C)cc3n2)cc1,3.16 µM (active),–
C=CCc1cccc(/C=N/NC(=O)COc2ccc(-n3cnnn3)cc2)c1O,8.91 µM (active),–
CC(=O)Nc1cccc(NC(=O)c2ccc3c(c2)CCN3S(C)(=O)=O)c1,inactive,–
CCOc1ccc(CC(=O)NC2CCN(Cc3ccccc3)CC2)cc1,–,11.1% [at 1.91 µM] (inactive)
CNC(=O)c1ccc2nc(NC(C)=O)sc2c1,inactive,–
CCc1nnc(NC(=O)C2CCCN2S(=O)(=O)c2ccccc2)s1 (stereo not given),inactive,–
CC(C)CC(=O)Nc1nnc(S(=O)(=O)N(C)c2ccc(Cl)cc2)s1,inactive,–

SMILES,Potency,"activity change, negative = inhibition"
Cc1coc2c(O)cc3c(c12)OC1(N2CCCCC2)C(=O)NCCCC31 (stereo not given),12.6 µM (active),–
COc1ccc(-c2nc(CS(=O)CC(=O)NCc3cccnc3)c(C)o2)cc1OC (stereo not given),11.2 µM (active),–
O=C(Cc1cccs1)N/N=C/c1ccc(OCc2ccccc2)cc1,inactive,–
Cc1cc(N/N=C/c2ccccc2F)c2ccccc2n1,inactive,–
CCOC(=O)c1sc(=NC(=O)c2ccc(Br)cc2)n(C)c1C,inactive,–
CC(=O)Nc1ccc(OCC(=O)NCc2ccc(C)cc2)cc1,inactive,–
COc1ccc(C(CNCC(=O)Nc2ccccc2F)N(C)C)cc1 (stereo not given),inactive,–
Cc1cc(C(C)(C)C)n2nc(C)c(-c3ccccc3)c2n1,inactive,–
Cc1[nH]c2ccccc2c1C(=O)CN1CC(C)CC(C)C1 (stereo not given),inactive,–
Cc1cccc2c1cnn2C(=O)CCC(=O)NC1CCCCC1,inactive,–
CCN(CC)CCn1cnc2c1c(=O)[nH]c(=O)n2Cc1ccccc1,inactive,–
CCc1ccc(C(=O)COC(=O)c2ccco2)cc1,inactive,–
COC(=O)c1cc(OCC(=O)NC2CCCc3ccccc32)cc(C(=O)OC)c1 (stereo not given),inactive,–
Cc1ccc(S(=O)(=O)N(CC(=O)Nc2cccnc2)c2ccc(Br)cc2)cc1,inactive,–
COc1ccc(C(=O)Cc2cnn(-c3ccccc3)c2)c(O)c1,inactive,–
Cc1ccc(C)c(N2CCN(C(=O)CCCn3c(=O)c4cccn4c4cccnc43)CC2)c1,inactive,–
CS(=O)(=O)c1sc(C(=O)NC(=S)Nc2ccc(OC(F)(F)F)cc2)c2c1C=CCC2,7.08 µM (active),–
COc1ccccc1CNC(=O)c1ccc(SC)cc1OC,inactive,–
O=C(CCCn1c(=O)[nH]c2cc(Cl)ccc2c1=O)NCCN1CCN(c2ccccc2)CC1,inactive,–
O=C(NCCCn1ccnc1)C1CCCN(S(=O)(=O)c2cc(Cl)ccc2Cl)C1 (stereo not given),inactive,–
CCCCC(CC(C)O)c1n[nH]c(=S)n1-c1ccccc1 (stereo not given),inactive,–
O=C(c1cn(-c2ccccc2)nc1-c1cc2ccccc2oc1=O)N1CCOCC1,inactive,–
Cc1ccc(C)c(-n2ccnc2SCC(N)=O)c1,inactive,–
COc1ccccc1-c1sc2ccccc2c1-c1ccc(C(C)=O)cc1,inactive,–
COc1ccc(C(=O)NC(=S)N2CCCCC2c2cccnc2)cc1OC (stereo not given),0.891 µM (active),–
Cc1oc2c(c1C(=O)N1CCOCC1)C(=O)c1ccccc1C2=O,3.98 µM (active),–
CCc1cc(C(N)=O)c(NC(=O)c2ccc(OC)cc2)s1,inactive,–

SMILES,Potency,"activity change, negative = inhibition"
Cn1cccc1/C=N/NC(=O)c1ccc(OC(F)(F)C(F)F)cc1,2 µM (active),–
Cc1c(NC(=O)CSc2nnnn2-c2ccc(C(=O)O)cc2)c(=O)n(-c2ccccc2)n1C,inactive,–
CC1CC(C)CN(CCOc2cccc3ccccc23)C1 (stereo not given),inactive,–
COc1ccccc1N1CCN(C(=O)c2cc(=O)c3cc(C)ccc3o2)CC1,inactive,–
CC(Sc1nnc2c(n1)C1CCC2(C)C1(C)C)C(=O)Nc1ccccc1 (stereo not given),inactive,–
COCCCNc1nc2c(-c3cccc(C)c3)nnn2c2ccc(Cl)cc12,inactive,–
O=C(Cc1cccs1)Nc1nnc(C2CC2)s1,inactive,–
COc1ccc(-c2oc3ncn(Cc4ccco4)c(=N)c3c2-c2ccc(OC)cc2)cc1,12.6 µM (active),–
COc1cccc(C(=O)OCc2cc(=O)oc3c(C)c(C)ccc23)c1OC,inactive,–
Cc1cc(=O)oc2c1ccc1ccccc12,inactive,–
Cc1cccc([C@@H]2[C@@H]3C(=O)N(Cc4ccccc4)C(=O)[C@@H]3[C@]3(C)C(=O)N(c4ccc(Br)cc4)C(=O)N23)c1,inactive,–
N#Cc1cccc(CS(=O)(=O)c2nnnn2-c2cc(C(F)(F)F)cc(C(F)(F)F)c2)c1,inactive,–
CC1CC(=O)N(CC(=O)Nc2cccc(Cl)c2)c2ccccc2S1(=O)=O (stereo not given),inactive,–
O=C(Cc1cccs1)Nc1ccc([N+](=O)[O-])cc1,inactive,–
CC(=O)N1CCC(C(=O)OCc2ccc(Cl)cc2)(c2ccccc2)CC1,inactive,–
COC(=O)Nc1ccc(S(=O)(=O)Nc2cc(OC)nc(OC)n2)cc1,inactive,–
O=C(N/N=C/c1cccnc1)c1ccc(NC(=O)c2ccc(F)cc2)cc1,inactive,–
COc1ccccc1CNc1nc(-c2c(C)noc2C)nc2ccccc12,inactive,–
CCCC(=O)Nc1cccc(NC(=S)NC(=O)C(C)Oc2ccc(Cl)cc2Cl)c1 (stereo not given),6.31 µM (active),–
CN(Cc1ccccn1)Cc1nc(-c2ccc(Cl)cc2)no1,inactive,–
O=C(NC1CC1)C(Cc1ccccc1)NS(=O)(=O)c1ccccc1F (stereo not given),inactive,–
CC(=O)NC(=O)c1ccccc1O,inactive,–
COc1ccc(Cl)cc1C(=O)NCC#N,inactive,–
Cc1cc(C)nc(N/N=C/c2ccncc2)n1,inactive,–
CCCCOC(=O)c1ccc(N2C(=O)CC(N3CCN(C/C=C/c4ccccc4)CC3)C2=O)cc1 (stereo not given),inactive,–
Cc1cc(N2CCN(C)CC2)nc2ccc(NC(=S)N3CCOCC3)cc12,inactive,–
CCOc1cc2[nH]c(=S)n(CCCN3CCCC3=O)c(=O)c2cc1OCC,inactive,–

SMILES,Potency,"activity change, negative = inhibition"
COc1ccc(NC(=O)COc2ccc(C(=O)c3ccc(F)cc3)cc2)cc1S(N)(=O)=O,inactive,–
Cc1cccc(CNS(=O)(=O)c2ccc(-c3cnc(C4CC4)o3)cc2)c1,inactive,–
COc1ccc(C(=O)N/N=c2\oc3ccccc3cc2C(N)=O)cc1,inactive,–
COc1ccc(CCNC(=O)CSCc2ccc(Br)cc2)cc1OC,inactive,–
CCCCCCn1cc(C(=O)O)c(=O)c2cc(F)c(N3CCCCC3)cc21,inactive,–
O=C(CN1CCN(c2cccc(Cl)c2)CC1)Nc1ccc(S(=O)(=O)N2CCOCC2)cc1,inactive,–
Cc1ccc(NC(=O)C/C(N)=N/O)cc1Cl,inactive,–
O=C(CN1CCC(O)(c2cccc(C(F)(F)F)c2)CC1)NCCc1ccccc1,inactive,–
COc1cccc(CNC(=O)c2nnn(CC(=O)Nc3cc(C)ccc3C)c2N)c1,inactive,–
COc1cc(CCC(=O)N2CCN(c3ccccc3Cl)CC2)cc(OC)c1OC,inactive,–
CCCCC(=O)NCc1ccc(F)cc1,inactive,–
CC1=CC(C)(C)N(C(=O)CSc2nccn2C)c2cc(C)ccc21,11.2 µM (active),–
CSc1ncc(C(=O)Nc2ccc(C)cc2C)c(C)n1,inactive,–
CCC(=O)N1c2ccc(S(=O)(=O)NCc3ccco3)cc2CC1C (stereo not given),inactive,–
Cc1cc(C)c(S(=O)(=O)c2cc(F)ccc2C)c(=O)[nH]1,inactive,–
Cc1ccc(C)c2[nH]c(=O)c(CN(Cc3cccnc3)C(=S)NCc3ccco3)cc12,inactive,–
CCOC(=O)c1c(-c2ccccc2)csc1NC(=S)NC(=O)c1ccccc1,2.82 µM (active),–
Cc1ccc(S(=O)(=O)N/N=C(\c2ccccc2)C2CC2)cc1,inactive,–
CC(C)c1ccc2c([Si](C)(C)C)c3c(nc2c1)-c1cccc(=O)n1C3,inactive,–
COC(=O)CSc1nnc(NC(=O)CCc2ccccc2)s1,inactive,–
COc1cc(/C=N/NC(=O)c2ccccc2)ccc1OS(=O)(=O)c1ccccc1,inactive,–
CC(C)c1ccc(C(=O)OC2CCOC2=O)cc1 (stereo not given),inactive,–
S=C(c1ccccc1)N1CCCC1,inactive,–
COc1ccc2c(c1)OC(O)(C(F)(F)C(F)F)CC2=O (stereo not given),12.6 µM (active),–

# From PubChem BioAssay AID2551 (National Center for Advancing Translational Sciences (NCATS), 2010)
